Hits are enriched below; roughly 2.8% of the tested compounds scored in any of these assays.
AHR act = AHR activators, primary screen, cell-based, luminescence, luciferase reporter, human; Aryl hydrocarbon receptor (Homo sapiens), P35869; AHR-responsive luciferase reporter cells; activation, % at 5 µM; 320,000 compounds, 2.5% hits; AID 2796, 2010; in the data active means activation above about 47%
Platelet DG rel = inhibitors of platelet dense granule secretion, primary screen, cell-based, MLPCN, human platelets; 300,000 compounds, 0.22% hits; inhibition, %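 (compounds screened at 7.5 µM in platelet-rich plasma)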; human platelet-rich plasma, SFLLRN dense granule ATP release, luminescence; AID 1663, 2009;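 active means mean replicate score, as percent of positive control, at or above 50; inconclusive means mean below 50 but at least one replicate at or above 50; inactive means mean and every replicate below 50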
pCIP destab = p/CIP-EGFP fusion destabilizers, primary screen, fluorescence, F442A cells; Q05BA5; 16 h; AID 1984, 2009; 290,000 compounds, 0.01% hits; decrease of EGFP signal, % at 10 µM;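 active means EGFP signal decrease of at least 30% at 10 µM or well 3 SD below plate mean, unless failing retest; inactive means the rest, including hits failing retest or dose response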
PolyA inhibitor = polyadenylation inhibitors in yeast reporter cells, primary screen, luminescence, S. cerevisiae; activity score, % at 12 µM; AID 1875, 2009; 300,000 compounds, 0.02% hits; S. cerevisiae SKY197-pL101 polyadenylation reporter, beta-gal luminescence; efflux-impaired pdr1/pdr3 knockout yeast; score 100 = 6 SD above DMSO;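 active means lowest replicate activity score at least 50, where 100 means six control SD above control mean; inconclusive means lowest score under 50 but half or more replicates reach 50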;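 further: yeast exposed to compound for 9 h at 30 °C; higher score means more reporter readthrough which indicates perturbed polyadenylation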
HIF activator = HIF pathway transcriptional activators, primary screen, cell-based, U2OS HRE-luciferase, luminescence. U2OS HRE-luciferase reporter; normalized: DMSO 0%, desferrioxamine 100%. activation, % at 7.5 µM (by protocol). 300,000 compounds, 0.32% hits. AID 1910, 2009;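 active means mean activation of at least 10% of the iron chelator positive control signal, with at least half of replicates also reaching 10%; inconclusive means mean and replicate majority disagree about reaching 10%; inactive means mean and most replicates under 10%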
AHR act confirm = AHR activators, confirmation, cell-based, luminescence, luciferase reporter, human | shares compounds with AHR act | human cells, AHR-responsive luciferase reporter | activation, % at 9 µM | 2,300 compounds, 87% hits | AID 2845, 2010; in the data active means activation above about 49%;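 further: HepG2 hepatoma cells carrying a DRE-driven firefly luciferase reporter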
PXR counter = human PXR activators, counter-screen for AHR activator project, cell-based, luciferase luminescence | 2,300 compounds, 88% hits | cell-based PXR reporter | shares compounds with AHR act | AID 434939, 2010 | activation, % at 11.6 µM; in the data active means activation above about 11%;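 further: human hepatoma DPX-2 cells expressing full-length human PXR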
Target sequence (O75469 whole entry, looked up): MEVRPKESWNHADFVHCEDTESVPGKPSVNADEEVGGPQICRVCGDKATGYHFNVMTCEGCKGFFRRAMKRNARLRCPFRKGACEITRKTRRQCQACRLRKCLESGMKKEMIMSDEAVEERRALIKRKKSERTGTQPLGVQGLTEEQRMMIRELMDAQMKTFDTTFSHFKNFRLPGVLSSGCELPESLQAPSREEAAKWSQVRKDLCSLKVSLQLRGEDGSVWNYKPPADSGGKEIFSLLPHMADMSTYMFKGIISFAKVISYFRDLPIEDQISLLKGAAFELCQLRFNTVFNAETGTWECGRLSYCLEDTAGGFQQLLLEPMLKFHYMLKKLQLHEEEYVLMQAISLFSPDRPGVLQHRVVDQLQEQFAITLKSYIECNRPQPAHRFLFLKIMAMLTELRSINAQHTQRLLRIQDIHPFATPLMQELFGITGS
Numbers stand for hits; n = inactive; u = inconclusive; x = not tested or not shown.

SMILES | AHR act | Platelet DG rel | pCIP destab | PolyA inhibitor | HIF activator | AHR act confirm | PXR counter
COCCN(C(=O)COC(=O)/C=C/c1ccc(OC)c(OC)c1)c1c(N)n(Cc2ccccc2)c(=O)[nH]c1=O | n | n | x | n | n | x | x
c1ccc2[nH]c(-c3ccnc4ccccc34)nc2c1 | 90 | n | n | n | n | 156 | 26
COc1ccccc1C(CNC(=O)c1cc(C)nc2ccccc12)N(C)C (stereo unspecified) | n | n | n | n | n | x | x
COc1ccc(C(=O)Nc2ccccc2-c2nnn(CC(=O)NCc3ccco3)n2)cc1 | 103 | n | n | n | n | n | 26
Oc1c(Br)cc(C2N=C(c3ccccc3)NO2)cc1Br (stereo unspecified) | 94.4 | n | n | n | n | 91.9 | 17.6
O=C(O)c1ccc(S(=O)(=O)N2CCN(c3ccccn3)CC2)cc1 | n | n | n | u | n | x | x
CC(C)(C)c1cc(C(=O)O)n(Cc2ccc(Cl)cc2Cl)n1 | n | n | n | n | n | x | x
CCOc1ccc2oc(C(=O)Nc3nccs3)c(C)c2c1 | 107 | x | x | x | x | 162 | 23
CN1C(=O)CS/C1=N\NC(=O)COc1cccc2cccnc12 | n | n | n | n | n | x | x
CC(C)[C@H](NC(=O)N1c2ccccc2NC(=O)[C@@H]1C(C)C)C(=O)N[C@H](Cc1ccccc1)C(=O)O | n | n | n | n | n | x | x
Cc1c(NS(=O)(=O)c2cc(C(=O)NCc3ccco3)cc(Cl)c2Cl)c(=O)n(-c2ccccc2)n1C | 97 | n | x | n | n | 102 | 201
O=C1c2ccccc2C(=O)N1CCCCN(C(=O)c1ccc([N+](=O)[O-])cc1)c1ccc(Cl)cc1 | 90 | n | n | n | n | 90 | 214
Cn1c(N)c(C(=O)Nc2ccccc2)c(=O)[nH]c1=O | n | n | x | n | n | x | x
O=C(NN=C1CCC(c2ccccc2)CC1)c1ccccc1-n1cccc1 (stereo unspecified) | 117 | n | n | n | n | n | n
CCOc1ccc(-c2c(C(=O)N/N=C(\C)c3cccnc3)nnn2-c2nonc2N)cc1 | 91 | n | n | n | n | 94 | 33
CCOC(=O)c1cnc(SC2CCc3ccccc3C2=O)nc1N (stereo unspecified) | n | n | n | n | n | x | x
Cc1ccccc1SCC(=O)Nc1cc(C(F)(F)F)ccc1N1CCOCC1 | n | n | x | n | n | x | x
CCn1c(=O)cc(OCC(=O)NC2CC2)c2ccccc21 | 97 | n | n | n | n | 84 | 25
Cc1c(Cl)cccc1NC(=S)NCCc1ccc(C(F)(F)F)cc1 | n | n | n | n | n | x | x
CCCC(C)C(=O)Nc1nc(C)c(-c2csc(Nc3cc(Cl)ccc3C)n2)s1 (stereo unspecified) | n | n | n | n | n | x | x
CN(C)S(=O)(=O)c1ccc(C(=O)NNC(=O)C23CC4CC(CC(C4)C2)C3)cc1 | n | x | x | x | x | x | x
NC(=S)N/N=C\c1ccc(-c2cccc(Cl)c2Cl)o1 | 106.9 | n | n | n | n | 110.0 | 25.8
COc1ccccc1C(=O)Nc1sc(C(=O)N2CCCC2)c(C)c1C#N | n | n | n | n | n | x | x
COc1ccc(C)cc1Nc1nc(-c2c[nH]c3ccccc23)cs1 | 89 | n | n | n | n | 64 | 17
COc1ccc(-c2cn3c(C)c(C(=O)NC(C)C)sc3n2)cc1 | n | n | n | n | n | x | x
SMILES | AHR act | Platelet DG rel | pCIP destab | PolyA inhibitor | HIF activator | AHR act confirm | PXR counter
COc1ccc(NC(=O)c2ccc3nc[nH]c3c2)cc1 | 80 | n | n | u | n | 79 | 19
Cn1c(C(=O)Nc2ccc3c(c2)OCO3)cc2sccc21 | 89 | n | n | n | n | 139 | 109
COc1ccc(/C=C(\NC(=O)c2ccccc2Cl)C(=O)NCCCC(=O)O)cc1 | x | n | n | n | n | x | x
COc1ccc(OC)c(-c2csc(NC(=O)COC(=O)c3ccc(NC(=O)CC#N)cc3)n2)c1 | 80.2 | x | x | x | x | n | n
CC(=NCCCn1ccnc1)C1=C(O)c2ccccc2C1=O | n | n | n | n | n | x | x
CC1CCC/C(=N/NC(=O)c2ccccc2-n2cccc2)C1 (stereo unspecified) | 83 | n | n | n | n | n | 11
COc1ccc(C(Nc2cc(C)ccn2)c2ccc3ccc(C)nc3c2O)cc1 (stereo unspecified) | n | n | n | n | n | x | x
O=C(NC1CC1)C1=C[C@H](c2ccc(C(F)(F)F)cc2)C[C@H](OCCCCO)O1 | 99.8 | n | x | n | n | n | 13.5
CS(=O)(=O)N(CC(=O)Nc1ccccc1Cl)c1ccc(Cl)cc1 | n | n | n | n | n | x | x
